In PubChem BioAssay:
The source made the active and inactive calls. Cut-off read from the data, not from the text of the source: active = inhibition above about 44%; inactive = the rest.

target: Steroidogenic factor 1 (Homo sapiens) (UniProt Q13285); assay: inverse agonism at SF1 nuclear receptor – cell-based, luminescence, high throughput, counter-screen for LRH-1 inverse agonist project (AID 651614); settings: cell-based SF1 luciferase reporter, at 3.6 µM, active compounds read high;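 note: cells cotransfected with StAR promoter reporter and SF1 expression vector; 0% = vehicle on cells with receptor and 100% = vehicle on cells lacking receptor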
Sequence (Q13285 whole entry, looked up): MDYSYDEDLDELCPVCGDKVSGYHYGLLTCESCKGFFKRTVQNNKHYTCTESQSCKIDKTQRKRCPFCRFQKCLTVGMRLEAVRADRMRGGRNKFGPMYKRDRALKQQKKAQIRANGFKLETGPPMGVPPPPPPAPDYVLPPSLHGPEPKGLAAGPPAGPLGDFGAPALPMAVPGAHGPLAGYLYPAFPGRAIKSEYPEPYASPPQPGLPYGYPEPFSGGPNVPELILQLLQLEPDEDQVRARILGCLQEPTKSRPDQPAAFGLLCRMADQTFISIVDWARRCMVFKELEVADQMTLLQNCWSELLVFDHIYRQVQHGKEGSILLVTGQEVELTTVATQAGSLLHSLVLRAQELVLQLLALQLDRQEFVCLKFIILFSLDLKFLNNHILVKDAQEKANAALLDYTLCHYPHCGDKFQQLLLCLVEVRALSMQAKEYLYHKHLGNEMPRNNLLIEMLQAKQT

Row | Structure (SMILES) | inhibition
1 | CC(O)(c1cccnc1)c1nc(-c2cccc(C#N)c2)cs1 (stereo not given) | 54% (active)
2 | Cc1ccc(NC(=O)CSc2sc3c(O)cc(=O)[nH]c3c2C#N)c(F)c1 | 41.9% (inactive)
3 | COc1ccc(Oc2ccccc2/C=N/O)cc1 | 58.1% (active)
4 | Cc1nc2ccccc2n1/N=C/c1ccc([N+](=O)[O-])o1 | 68.1% (active)
5 | CCCCCOc1ccc(NC(=O)CSc2cccc3cccnc23)cc1 | 26.9% (inactive)
6 | c1cncc(-c2nc(N3CCCCCC3)c3ccccc3n2)c1 | 62.8% (active)
7 | O=C(CC1C(=O)NCCN1C(=S)Nc1ccccc1)Nc1ccc2c(c1)OCCO2 (stereo not given) | 63.2% (active)
8 | COc1ccc(-c2sc(C(=O)c3ccc(Cl)cc3Cl)cc2CC(=O)O)cc1 | 38% (inactive)
9 | Cc1c(C)c2ccc(OCC(=O)N3CCN(C(=O)C4COc5ccccc5O4)CC3)cc2oc1=O (stereo not given) | 59.1% (active)
10 | O=C(CNc1cccc2ccccc12)N/N=C/c1ccc([N+](=O)[O-])o1 | 56% (active)
11 | COc1ccc(OCc2nnc3n2N=C(c2ccc(C)cc2)CS3)cc1 | 28.9% (inactive)
12 | CN1CCN(/N=C/c2nc(-c3cccc([N+](=O)[O-])c3)n3ccccc23)CC1 | 42.2% (inactive)
13 | Cc1cc(Cl)ccc1NC(=O)CN1C(=O)C(=O)N(C2CCCC2)C1=O | 43.8% (active)
14 | COc1cccc(-c2nc(NCC3CCCO3)c3ccccc3n2)c1O (stereo not given) | 59.1% (active)
15 | COc1cc(C(=O)Nc2ccccc2C2COC(=O)C2=N)cc(OC)c1OC (stereo not given) | 45.2% (active)
16 | O=C(Nc1ccc(N2CCN(Cc3ccccc3F)CC2)cc1)c1ccc([N+](=O)[O-])o1 | 73.9% (active)
17 | O=C(Nc1ccc(Cc2ccncc2)cc1)c1cccc([N+](=O)[O-])c1 | 51.9% (active)
18 | CC(=O)Nc1ccc(-c2c(C)cc3oc(=O)cc(-c4ccccc4)c3c2C)cc1 | 58.9% (active)
19 | O=C(Nc1c(Cl)ccc2nsnc12)c1ccc([N+](=O)[O-])o1 | 64.9% (active)
20 | CC1(C(=O)NCc2ccco2)Cc2c(-c3ccccc3)ccnc2O1 (stereo not given) | 59% (active)

Row | Structure (SMILES) | inhibition
21 | COc1cc2cc(C(=O)NC(C)c3cccc4ccccc34)c(N)nc2cc1OC (stereo not given) | 59.1% (active)
22 | O=Cc1ccc(N2CCCCCC2)cc1 | 56% (active)
23 | CCN(Cc1ccccc1)c1ccc(/C=N/N2CCOCC2)cc1 | 34.2% (inactive)
24 | COc1ccc(CC(NC(C)=O)C(=O)NC2CCN(c3nnnn3-c3ccccc3)CC2)cc1 (stereo not given) | 43.8% (active)
25 | Cc1cc(SC#N)cc(C)c1NC(=O)CCl | 50.9% (active)
26 | CC1CCCC(C)N1C(=O)COC(=O)Cc1ccc(F)cc1 (stereo not given) | 44.5% (active)
27 | COC(=O)c1cc2c(-c3ccccc3)cc3ccccn3c-2c1C(=O)OC | 54.5% (active)
28 | O=C(Nc1ccc2oc(-c3ccncc3)nc2c1)c1ccc([N+](=O)[O-])o1 | 66.2% (active)
29 | CC(C)=NOc1cc(NC(=O)CCl)cc([N+](=O)[O-])c1 | 56.4% (active)
30 | NC(=S)N/N=C/c1ccc(-n2nncc2-c2ccc(Cl)cc2)cc1 | 56.4% (active)
31 | COc1ccc(NC(=O)CN2C(=O)C(C)SC(C)C2=O)c(OC)c1 (stereo not given) | 49% (active)
32 | CC(=O)Nc1ccc(NC(=O)CSc2nnnn2C2CCCCC2)cc1 | 44.5% (active)
33 | CCOc1cc2c(cc1OCC)C(c1ccc(OC)cc1)N(c1ccccc1)C(=O)C2 (stereo not given) | -5% (inactive)
34 | O=C(N/N=C/c1ccc([N+](=O)[O-])o1)c1ccccc1-n1cccc1 | 63.4% (active)
35 | Cc1c(NC(=O)C(C)OC(=O)c2ccc([N+](=O)[O-])s2)c(=O)n(-c2ccccc2)n1C (stereo not given) | 19.4% (inactive)
36 | Cc1cc(C)c(C(N)=O)c(Nc2cccc3ccccc23)n1 | 22.7% (inactive)
37 | Cc1onc(-c2c(F)cccc2Cl)c1C(=O)Nc1cccc2nsnc12 | 49.8% (active)
38 | Oc1[nH]c2ccccc2c1N=NC(=S)N1CCOCC1 | 80% (active)
39 | COc1ccc(S(=O)(=O)N2CCCCC2)cc1NC(=O)c1ccc([N+](=O)[O-])o1 | 68.1% (active)
40 | O=C(CSc1ccccn1)Nc1nonc1[N+](=O)[O-] | 26.5% (inactive)
